In PubChem BioAssay (NCI) one finds growth data, which are given here for 8 compounds.

Compounds without any hit were thinned out: in the full panel of roughly 83,000, 20% have a hit.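 96-well plates, one dose, 48 hours. Percent growth reported; active if below 10.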 Values without a mark were called inactive. The source made the active and inactive calls.

Among the test systems are SR leukemia; RPMI-8226 leukemia; OVCAR-8 ovarian; OVCAR-5 ovarian; OVCAR-4 ovarian; SK-OV-3 ovarian; IGROV1 ovarian; OVCAR-3 ovarian; HS 578T breast; NCI/ADR-RES ovarian; T-47D breast; BT-549 breast; MDA-MB-435 melanoma; SW-620 colon; MCF7 breast; HCT-116 colon; HCC-2998 colon; KM12 colon; MDA-MB-468 breast.
What all share (assay): NCI-60 one-dose screen, 48 h (100 = growth as untreated, 0 = no growth, -100 = all killed)
What all share (conditions): 10 µM unless noted

As to `CCCS(=O)(=O)N1CCCC(C(=O)Nc2nc3ccc(NC(=O)c4ccc(F)c(OC)c4F)cc3s2)C1` (configuration not stated), the growth was 16.2% in the assay on SR leukemia; 12.4% with RPMI-8226 leukemia; 26.6% in the assay on OVCAR-8 ovarian; 86% in the assay on OVCAR-5 ovarian; 32.3% in the assay on OVCAR-4 ovarian; 61.1% with SK-OV-3 ovarian. Further, the growth is 63.3% in the assay on IGROV1 ovarian; 48.9% with OVCAR-3 ovarian; 29.4% with HS 578T breast; 19.9% in the assay with NCI/ADR-RES ovarian; -0.579% (active) in the assay on T-47D breast; -11.9% (active) in the assay with BT-549 breast. For the same compound, the growth with MDA-MB-435 melanoma was 36.4%; with SW-620 colon, 81.6%; in the assay on MCF7 breast it was 13.1%; with HCT-116 colon, 31.1%; in the assay on HCC-2998 colon it was 72.5%; in the assay on KM12 colon it was 41.3%. Moreover, the growth in the assay with MDA-MB-468 breast was 18.5%.
Regarding `CCN1C(=O)/C(=N\N=C(/C)c2ccc3c(c2)Nc2ccccc2S3)c2cc(Cl)ccc21`, the growth in the assay on SR leukemia was 60.8%; in the assay with RPMI-8226 leukemia it was 48%; in the assay on OVCAR-8 ovarian it was 68.1%; in the assay with OVCAR-5 ovarian, 83.7%; in the assay on OVCAR-4 ovarian it was 41.6%; in the assay on SK-OV-3 ovarian it was 108%. Moreover, the growth is 69.9% in the assay with IGROV1 ovarian; 55.6% in the assay on OVCAR-3 ovarian; 80% with HS 578T breast; 68.8% with NCI/ADR-RES ovarian; 34.3% in the assay with T-47D breast; 48.8% with BT-549 breast. For the same compound, the growth in the assay with MDA-MB-435 melanoma was 29.6%; with SW-620 colon it was 85.9%; in the assay with MCF7 breast, 17.6%; in the assay on HCT-116 colon, 48.8%; in the assay on HCC-2998 colon, 102%; in the assay with KM12 colon it was 47.3%. For the same compound, in the assay on MDA-MB-468 breast, the growth is 9.33% (active).
On to `CC1(C)CC[C@]2(C(=O)O)CC[C@]3(C)C(=CCC4[C@@]5(C)C[C@@H](O)[C@@H]6OC(c7ccccc7Br)OC[C@@]6(C)C5CC[C@]43C)C2C1` (some centres not stated), for which the growth is 12.5% in the assay with SR leukemia; 8.21% (active) in the assay on RPMI-8226 leukemia; 14.7% with OVCAR-8 ovarian; 36% in the assay on OVCAR-5 ovarian; 33.1% in the assay on OVCAR-4 ovarian; 40.2% with SK-OV-3 ovarian. The growth is 35% in the assay on IGROV1 ovarian; 9.3% (active) in the assay on OVCAR-3 ovarian; 31.9% in the assay with HS 578T breast; 11.5% in the assay with NCI/ADR-RES ovarian; 20.4% in the assay with T-47D breast; 13.5% in the assay with BT-549 breast. Moreover, the growth in the assay on MDA-MB-435 melanoma is 28%; in the assay with SW-620 colon, 19.5%; in the assay on MCF7 breast, 7.28% (active); in the assay on HCT-116 colon, 6.88% (active); with HCC-2998 colon, 18.8%; in the assay with KM12 colon it was 16.9%. In addition, the growth with MDA-MB-468 breast is 18.4%.
In the case of `CCCCSc1nc(Nc2ccc(C(C)=O)cc2)c(C#N)c(-c2ccc(OC)cc2)n1`, the growth was 70.9% in the assay with SR leukemia; 91% with RPMI-8226 leukemia; 27.5% in the assay with OVCAR-8 ovarian; 57.9% in the assay with OVCAR-5 ovarian; -45.4% (active) with OVCAR-4 ovarian; 106% in the assay on SK-OV-3 ovarian. In addition, the growth is 38.5% with IGROV1 ovarian; 20.8% with OVCAR-3 ovarian; 66.1% in the assay on HS 578T breast; 58.1% in the assay with NCI/ADR-RES ovarian; 64.3% in the assay on T-47D breast; 75.3% in the assay on BT-549 breast. The growth with MDA-MB-435 melanoma is 75.4%; with SW-620 colon, 63.2%; in the assay on MCF7 breast, 65.4%; with HCT-116 colon, 32.5%; with HCC-2998 colon, 98.4%; in the assay with KM12 colon, 95.3%. Also, in the assay with MDA-MB-468 breast, the growth was 67.5%.
In the case of `COc1ccc(CCC2c3c(cc4c(c3OC)OCO4)CCN2C)cc1` (configuration not stated), the growth with SR leukemia was -18.2% (active); with RPMI-8226 leukemia it was -28.5% (active); in the assay with OVCAR-8 ovarian, -41.7% (active); in the assay on OVCAR-5 ovarian it was -16.5% (active); with OVCAR-4 ovarian, 9.34% (active); in the assay on SK-OV-3 ovarian it was -37.6% (active). Moreover, the growth in the assay with IGROV1 ovarian is -52.4% (active); in the assay with OVCAR-3 ovarian, -21.2% (active); in the assay with HS 578T breast, 11%; with NCI/ADR-RES ovarian, -54.5% (active); in the assay with T-47D breast it was -43.1% (active); in the assay with BT-549 breast it was -69.9% (active). Moreover, the growth in the assay with MDA-MB-435 melanoma was -66.2% (active); in the assay with SW-620 colon it was -78.1% (active); with MCF7 breast, -82.3% (active); in the assay on HCT-116 colon, -58.3% (active); in the assay with HCC-2998 colon it was -78.8% (active); with KM12 colon it was -37.3% (active). In the assay on MDA-MB-468 breast, the growth was -81.5% (active).
With `O=c1[nH]c2ccccc2cc1CSc1cccc(Nc2nccc(-c3ccc4ccccc4c3)n2)c1`, the growth in the assay with SR leukemia is 89.5%; in the assay on RPMI-8226 leukemia it was 49.4%; in the assay with OVCAR-8 ovarian, 74.9%; in the assay on OVCAR-5 ovarian, 114%; with OVCAR-4 ovarian, 69.4%; in the assay with SK-OV-3 ovarian, 115%. In addition, the growth in the assay with IGROV1 ovarian was 102%; in the assay with OVCAR-3 ovarian, 117%; in the assay with HS 578T breast it was 105%; in the assay on NCI/ADR-RES ovarian it was 51.4%; with T-47D breast it was 60.9%; in the assay with BT-549 breast, 85.4%. Also, the growth is 87.9% with MDA-MB-435 melanoma; 105% with SW-620 colon; 85.1% in the assay with MCF7 breast; 79.7% in the assay on HCT-116 colon; 97.3% in the assay on HCC-2998 colon; 95.9% in the assay on KM12 colon. For the same compound, the growth in the assay with MDA-MB-468 breast is 80.4%.
Consider `CN(C)c1ccnc(CNCCSC2(c3ccccc3)c3ccccc3C=Cc3ccccc32)c1`, for which the growth with SR leukemia was -52.6% (active); with RPMI-8226 leukemia it was -48% (active); with OVCAR-8 ovarian it was -45.1% (active); in the assay on OVCAR-5 ovarian, 1.39% (active); in the assay with OVCAR-4 ovarian, 16.8%; in the assay on SK-OV-3 ovarian it was 6.47% (active). Moreover, the growth in the assay with IGROV1 ovarian is 11.1%; in the assay on OVCAR-3 ovarian it was -58.6% (active); in the assay on HS 578T breast it was -34% (active); with NCI/ADR-RES ovarian, -61.6% (active); in the assay on T-47D breast, -32% (active); in the assay with BT-549 breast, -47.1% (active). The growth is -86.3% (active) in the assay on MDA-MB-435 melanoma; -76.1% (active) in the assay with SW-620 colon; -75.8% (active) with MCF7 breast; -38.8% (active) in the assay on HCT-116 colon; -77.3% (active) with HCC-2998 colon; -61% (active) in the assay with KM12 colon. Besides, the growth with MDA-MB-468 breast is -55.3% (active).
With `COc1cc(C2CC(c3cc(OC)c(OC)c(OC)c3)=NN2C(C)=O)ccc1OCc1ccccc1` (configuration not stated), the growth in the assay on SR leukemia was 32.1%; in the assay on RPMI-8226 leukemia, 24.2%; in the assay with OVCAR-8 ovarian it was 46.7%; with OVCAR-5 ovarian it was 59.8%; in the assay with OVCAR-4 ovarian, 22.3%; with SK-OV-3 ovarian it was 71.3%. In addition, the growth in the assay on IGROV1 ovarian is 42.9%; in the assay on OVCAR-3 ovarian, 41%; in the assay with HS 578T breast it was 41%; in the assay with NCI/ADR-RES ovarian, 38.4%; in the assay with T-47D breast, 2.7% (active); in the assay with BT-549 breast, 17.4%. In addition, the growth is 44.6% in the assay with MDA-MB-435 melanoma; 55.1% in the assay with SW-620 colon; 17.1% with MCF7 breast; 24.3% in the assay on HCT-116 colon; 71.2% in the assay on HCC-2998 colon; 33.9% with KM12 colon. Further, the growth with MDA-MB-468 breast is 34.2%.
